A selection: hits, their analogues and other compounds. The true share with any hit is near 3.6%.
Pf apPOL block = Pf-apPOL inhibitors, biochemical, fluorescence. AID 1794808, 2022. Recombinant Pf-apPOL, molecular beacon fluorescence, 1.5 h. inhibition, % at 10 µM. actives 0.25% (n = 210,000)
mHTT CaM bind = mutant huntingtin-calmodulin interaction inhibitors – biochemical, AlphaScreen, primary screen. AlphaScreen His-mHTT/GST-CaM binding, luminescence. inhibition, % at 15 µM. actives 3.6% (n = 190,000);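 also: 0% = both proteins with DMSO and 100% = one protein alone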
The depositor's hits bear a star; . = no result shown. Rule as the data show it: active = inhibition above about 50%; inactive = the rest.

SMILES | Pf apPOL block | mHTT CaM bind
CC(=O)N1c2c(cc(Br)cc2S(=O)(=O)Nc2ccc(C(F)(F)F)cc2)CC1C (stereo not drawn) | -1 | 91*
CCSc1nnc(-c2nn(C)c3c2CN(C(=O)CC(C)C)CC3)n1C | -4 | -11
O=C(OCc1cn([C@H]2C[C@H](c3ccc(Cl)cc3)N(Cc3cccs3)C[C@@H]2O)nn1)c1ccccc1 | -2 | 34
CC(=O)C1=C(C)NC(SCC(=O)c2ccc(F)cc2)=C(C#N)C1c1ccc(Cl)cc1 (stereo not drawn) | -5 | -38
O=C(c1ccc(F)cc1F)N1CCN(c2ccc(-c3cccnc3)nn2)CC1 | -7 | 4
Cc1cccc(C2=NN(c3ccccc3)[C@H](CO)[C@H]2c2ccccc2)c1 | -3 | 87*
COc1cc(C(=O)N2CCC(n3cnc4ccccc43)CC2)ccc1C | -7 | 12
O=C(c1ccoc1)N1CCCC1c1nc(-c2cccc(C(F)(F)F)c2)no1 (stereo not drawn) | -6 | -6
O=C1CC(NS(=O)(=O)c2ccc(F)c(Cl)c2)CN1 (stereo not drawn) | 0 | -15
CCN(Cc1ccccc1)C(=O)CN(C)S(=O)(=O)c1ccc2[nH]c3c(c2c1)CCCC3 | -3 | 65*
O=C(Nc1ccc2nc(-c3ccccn3)c(-c3ccccn3)nc2c1)N1CCOCC1 | -2 | 7
Fc1ccc(CN2CCCN(c3ncccc3-c3nc(C4CC4)no3)CC2)c(Cl)c1 | -2 | -75
O=C(CN1CCC(c2nc(-c3ccccc3Cl)no2)CC1)Nc1ccccc1Cl | -6 | -15
Fc1ccc(Cc2nc(-c3cccc(-c4ccn[nH]4)c3)no2)cc1 | 4 | 27
CCC(=O)Nc1cccc(-c2noc(C3CCCN(C(=O)c4cccc(OC)c4)C3)n2)c1 (stereo not drawn) | -4 | 8
O=C(c1cnn2ccc(C3CCN(C(=O)C4CC4)CC3)cc12)N1CCCCC1 | 0 | 0
CC(C)c1ccc(NC(=O)C(c2ccccc2)N(C)C(=O)c2cnccn2)cc1 (stereo not drawn) | -1 | 20
CCCC(=O)NC(c1ccc(OC)cc1)c1ccc2cccnc2c1O (stereo not drawn) | -3 | 100*
Nc1ccc2oc(-c3ccccc3Cl)cc(=O)c2c1O | -2 | 15
O=C1C=CC(=NS(=O)(=O)c2ccc(F)cc2)C=C1 | -9 | 50*
CC(=O)c1ccc(S(=O)(=O)NCCC2CCN(C(=O)c3ccc(C)cc3)CC2)cc1 | 3 | 57*
CCOc1ccc(-c2ccc(=O)n(CCc3nc(-c4ccc(SC)cc4)no3)n2)cc1 | -8 | -6
COC(CN(C)C(=O)CCS(=O)(=O)c1cc(Br)cc2c1N(C(C)=O)CC2)OC | -8 | -5
CCOc1ccc(-c2csc(Nc3ccccn3)n2)cc1 | 4 | 13
